# Laboratory results reported in ChEMBL document CHEMBL3988442, “University of Dundee, Small-Polar-MMV Screening Library” (2021).
# Biological target: T1, Aspartate--tRNA(Asp/Asn) ligase (Mycobacterium tuberculosis (strain ATCC 25618 / H37Rv)) (UniProt P9WFW3)
# T1 sequence (whole entry): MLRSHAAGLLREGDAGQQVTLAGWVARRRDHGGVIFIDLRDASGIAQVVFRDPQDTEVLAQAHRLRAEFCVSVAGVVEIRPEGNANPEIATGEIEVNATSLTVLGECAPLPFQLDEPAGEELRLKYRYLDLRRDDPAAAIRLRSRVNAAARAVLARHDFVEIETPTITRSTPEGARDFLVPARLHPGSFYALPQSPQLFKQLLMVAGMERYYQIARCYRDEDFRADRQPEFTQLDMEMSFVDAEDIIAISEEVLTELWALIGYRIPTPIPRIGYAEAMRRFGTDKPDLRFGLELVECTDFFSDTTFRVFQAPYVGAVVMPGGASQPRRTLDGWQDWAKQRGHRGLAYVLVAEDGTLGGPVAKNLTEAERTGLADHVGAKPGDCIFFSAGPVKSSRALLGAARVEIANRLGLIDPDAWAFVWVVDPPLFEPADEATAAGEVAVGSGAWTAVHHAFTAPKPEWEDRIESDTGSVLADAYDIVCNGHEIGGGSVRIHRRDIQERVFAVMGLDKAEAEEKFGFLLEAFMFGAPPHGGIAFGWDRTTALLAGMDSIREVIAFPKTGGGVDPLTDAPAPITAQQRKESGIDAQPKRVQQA
# Assay: Assay for Asp RNA synthetase-1 from Mycobacterium tuberculosis
# Type: functional
# Parameters: scale not given: in the data most compounds retested in dose-response had high values
# Conditions: 30 µM
row,SMILES,Percent Effect [%]
1,CCc1cc(N[C@H]2CC[C@H](O)CC2)n2nc(C)c(C)c2n1,1.45
2,CCc1nc(CN2CCCC(N(C)Cc3cnc(C)s3)C2)no1 (stereo not given),-0.259
3,Cc1cc(C(=O)N2CCc3nnc(N)cc3C2)c(C)n1C1CC1,7.93
4,O=C1COC2(COCCN(Cc3cccnc3)C2)CN1c1ccoc1 (stereo not given),9.69
5,Cn1c(CN2CCOCC2)nnc1C1CCN(C(=O)C2CCCC2)CC1,1.73
6,CN(C)C(CNC(=O)c1cc2c([nH]c1=O)CCCC2=O)c1ccsc1 (stereo not given),2.97
7,Cc1cc(C)n(CC2CCCN2C(=O)c2ccc3c(c2)nnn3C)n1 (stereo not given),5.23
8,COc1ccc(CN2CCC(O)CC2)c(OC)c1,-2.06
9,CCNC(c1ccc(OC)cc1)c1cccnc1 (stereo not given),1.53
10,O=C(CC1CCCC1)N1CCCC1c1nc(O)cc(-c2ccccn2)n1 (stereo not given),-2.84
11,Fc1cccc(-n2ccc(CN3CCCCC3Cn3cncn3)n2)c1 (stereo not given),-3.17
12,COCC(=O)N1CCC2(CC1)COCCN2CCN(C)C,3.2
13,Cc1nnc2n1CCN(CCOc1ccccc1)C2,-6.3
14,CN1CCCC(Cc2cncc(C(=O)NCC3CC3)c2)C1 (stereo not given),-1.03
15,Cc1cc(N2CCCC2c2cnccn2)ncn1 (stereo not given),0.908
16,O=C(COC[C@H]1CC[C@H]2[C@H](CCN2c2ncccn2)O1)N1CCCC1,-2.51
17,CC(C)(C)c1nnc(CN2CCCC(c3cc(C(N)=O)[nH]n3)C2)o1 (stereo not given),-0.781
18,CN(C)C(=O)C1CN(Cc2ccccc2)CCN(S(C)(=O)=O)C1 (stereo not given),-2.4
19,COCCN1CCN(Cc2cccc(C(N)=O)c2)CC1C (stereo not given),-1.6
20,c1nc2n(n1)CC(NCc1csc(-c3ccsc3)n1)CC2 (stereo not given),-1.92
